MEKK2mut PB1 HTS: signal of MEK5 binding to mutant human MEKK2 PB1 domain; 290,000 tested, 0.35% active; percent response, % at 10 µM; bead flow cytometry, Alexa488-MEK5 binding to MEKK2 mutant; in the data active = percent response above about 24%, passing the limit was not always enough
MEKK2wt PB1 HTS: raises or lowers MEK5 binding to wildtype human MEKK2 PB1 domain. bead flow cytometry, Alexa488-MEK5 binding to MEKK2 WT; actives lie on both sides. binding response (% of control), % at 10 µM. 290,000 tested, 1.1% active. AID 1531; in the data active = binding response below about 67% or above about 130%
VLA-4 inh: inhibition in a human VLA-4 binding assay. VLA-4 expressing cells, ligand binding flow cytometry. inhibition, % (about 7 µM as worked out from the volumes in the protocol). AID 2557. 330,000 tested, 0.2% active; in the data active = inhibition above about 50%
MEKK3 PB1 HTS: MEKK3-MEK5 PB1 interaction, increase or decrease | Q99759 | 290,000 tested, 1.4% active | binding response (% of control), % at 10 µM | AID 1529 | bead-based flow cytometry, Alexa488-MEK5 binding to MEKK3; actives lie on both sides; 0 = blocked by unlabeled MEK5, 100 = vehicle;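 active = binding response more than 3 SD above or below the average of its plate-row segment, actives on both sides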;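 also: Alexa488 bead fluorescence after subtracting the streptavidin-only scavenger bead signal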
Target sequence (Q99759 whole entry, looked up): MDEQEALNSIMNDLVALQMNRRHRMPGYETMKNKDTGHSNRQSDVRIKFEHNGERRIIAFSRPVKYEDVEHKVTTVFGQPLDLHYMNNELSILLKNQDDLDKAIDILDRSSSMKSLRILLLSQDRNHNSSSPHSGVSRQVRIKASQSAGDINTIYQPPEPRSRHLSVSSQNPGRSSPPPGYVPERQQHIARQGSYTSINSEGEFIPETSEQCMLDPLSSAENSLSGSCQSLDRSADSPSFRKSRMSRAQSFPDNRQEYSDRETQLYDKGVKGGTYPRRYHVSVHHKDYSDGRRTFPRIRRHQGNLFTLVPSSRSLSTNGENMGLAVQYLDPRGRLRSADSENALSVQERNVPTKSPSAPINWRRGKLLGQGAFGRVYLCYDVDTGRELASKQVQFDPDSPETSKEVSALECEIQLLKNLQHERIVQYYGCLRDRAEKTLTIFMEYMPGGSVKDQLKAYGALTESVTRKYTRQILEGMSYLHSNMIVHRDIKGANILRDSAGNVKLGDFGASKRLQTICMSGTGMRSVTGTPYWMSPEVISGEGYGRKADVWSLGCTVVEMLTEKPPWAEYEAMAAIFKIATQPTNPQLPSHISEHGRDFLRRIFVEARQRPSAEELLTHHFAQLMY
MEKK2wt confirm: raises or lowers MEK5 binding to wildtype human MEKK2, retest; AID 1892; 5,900 tested, 2.4% active; binding response (% of control), % at 10 µM; bead flow cytometry, Alexa488-MEK5 binding to MEKK2 WT; actives lie on both sides; shares compounds with MEKK3 PB1 HTS; in the data active = binding response below about 16% or above about 210%; inactive = in between
MEKK2mut confirm: signal of MEK5 binding to mutant human MEKK2, retest; percent response, % at 10 µM; AID 1893; 5,900 tested, 2% active; shares compounds with MEKK3 PB1 HTS; bead flow cytometry, Alexa488-MEK5 binding to MEKK2 mutant; in the data active = percent response mostly above about 71%, no sharp cut-off; inactive = mostly below about 38%;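 also: higher means compound restores mutant binding toward wildtype level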
MEKK3-MEK5 inh: confirmation of inhibitors of MEK5 binding to human MEKK3. shares compounds with MEKK3 PB1 HTS. bead flow cytometry, Alexa488-MEK5 binding to MEKK3; stronger effect = lower value. binding response (% of control), % at 10 µM. 5,900 tested, 1.8% active;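 active = binding response below 72% of control, or above a set upper limit, though filed actives all read lower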;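 also: 100% = DMSO only wells and 0% = binding blocked by excess unlabeled MEK5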
Active calls of the source: *; nt = no result given; [ ] = another dose, or the depositor's remark. Rows were chosen to be rich in hits. Some 2.2% of all compounds tested hit in one or more screens of this group.

SMILES | MEKK2mut PB1 HTS | MEKK2wt PB1 HTS | VLA-4 inh | MEKK3 PB1 HTS | MEKK2wt confirm | MEKK2mut confirm | MEKK3-MEK5 inh
COc1ccc2c(-c3cnc(N4CCOCC4)nc3)c(-c3ccc(S(C)(=O)=O)cc3)sc2c1 | nt | nt | -1 | nt | nt | nt | nt
CN(C)CCN(C)Cc1c2ccccc2c(CN(C)CCN(C)C)c2ccccc12 | 24* | 128 | -7 | 111 | 156 | 43 | 106
S=C(Nc1ccc2[nH]ccc2c1)NC1CCCCC1 | -4 | 95 | 6 | 93 | nt | nt | nt
Cc1ccc(CN(C)C(=O)c2cccc(S(=O)(=O)N3CCc4ccccc4C3)c2)o1 | nt | nt | 5 | nt | nt | nt | nt
CCc1ccc(CCN2C(=O)c3ccccc3C2=O)nc1 | -31 | 75 | -19 | 75*[inhibitor] | 97 | -4 | 101
Cc1ccc(N2CCN(C3=NC(=O)/C(=C\c4cn[nH]c4-c4ccccc4)S3)CC2)cc1 | 0 | 103 | 6 | 135* | 98 | -1 | 98
Cc1cc(/C=N\NC(=O)COc2cccc3cccnc23)c(C)n1-c1ccc(Br)cc1 | -2 | 95 | 6 | 109 | nt | nt | nt
C#CCOCCOCCOCCNc1nc(N2CCN(C(=O)[C@H](Cc3cc4ccccc4[nH]3)n3cc([C@@H](N)C(C)CC)nn3)CC2)nc(N2CCN(C(=O)[C@H](Cc3cc4ccccc4[nH]3)n3cc([C@@H](N)CC(C)C)nn3)CC2)n1 (some centres not stated) | 13 | 205* | 0 | 99 | 249* | 76* | 109
Cc1ccc(-c2nnc(NC3CCCC3)s2)cc1 | 4 | 96 | -1 | 99 | nt | nt | nt
CCOc1ccc(C2=Nn3c(CC)nnc3SC2)cc1 | nt | nt | 7 | nt | nt | nt | nt
Cc1cc(OCC(=O)N(Cc2cccs2)C2CCS(=O)(=O)C2)ccc1Cl (configuration not stated) | 2 | 100 | -5 | 100 | nt | nt | nt
CCCn1ncc2c(Nc3ccc(C)c(C)c3)ncnc21 | 5 | 104 | -1 | 102 | nt | nt | nt
CN(Cc1ccccc1)C(=O)c1ccc(NC(=O)Cc2cccc(NC(=O)C3CCCN(C(=O)C4CCC4)C3)c2)cc1 (configuration not stated) | nt | nt | 0 | nt | nt | nt | nt
Cc1cccc(C(=O)N/C(=C\c2ccco2)C(=O)N2CCCC2)c1 | -1 | 98 | -111 | 96 | nt | nt | nt
COc1ccc(CN(C2CCCCC2C)S(=O)(=O)c2ccc(S(=O)(=O)N(C)C)cc2)cc1OC (configuration not stated) | 0 | 98 | 2 | 137* | 99 | 8 | 104
O=C(NCc1ccc2c(c1)OCO2)C(=O)NCC(c1ccco1)N1CCN(c2ccccc2)CC1 (configuration not stated) | 15 | 119 | 3 | 136* | 97 | -10 | 101
O=C(c1ccccc1)N(Cc1ccco1)C1CCS(=O)(=O)C1 (configuration not stated) | 4 | 103 | 34 | 101 | nt | nt | nt
COc1ccc(CCNc2cc(C)nc3c(-c4ccc(Cl)cc4)cnn23)cc1OC | 0 | 109 | 4 | 136* | 101 | -2 | 104
CC1(C)CC(=O)C2=C(C1)Nc1ncnn1C2c1cccs1 (configuration not stated) | 1 | 124 | -3 | 145* | 110 | 6 | 107
O=C(CC12CC3CC(CC(C3)C1)C2)Nc1ccccc1N1CCOCC1 | 1 | 106 | 0 | 107 | nt | nt | nt
CN(C)CCCN(C(=O)/C=C/c1cccs1)c1nc2c(F)cccc2s1 | 4 | 132 | nt | 109 | nt | nt | nt
OCCOCCOc1ccc(-c2nn[nH]n2)cc1 | -1 | 97 | 12 | 74*[inhibitor] | 101 | 1 | 94
CCN(CC)C(=O)CC(c1ccc(OC)cc1)c1c(OC)cc(OC)c2ccc(=O)oc12 (configuration not stated) | 4 | 145* | nt | 117 | 102 | 2 | 100
COC(=O)c1ccc(N2CCC(c3cc(-c4ccc(OC)cc4)n[nH]3)CC2)c([N+](=O)[O-])c1 | -6 | 98 | 18 | 93 | nt | nt | nt
Cc1ccc2c(c1C)NC(C(=O)O)C1CC=CC21 (configuration not stated) | 36* | 39* | 2 | 85 | 93 | -10 | 100
CCC(=O)NCCNc1ccc([N+](=O)[O-])cn1 | -1 | 93 | 10 | 74*[inhibitor] | 103 | -1 | 99
O=C(NCCc1ccccn1)c1cc(-c2ccc(Cl)c(Cl)c2Cl)nc2ccccc12 | 19 | 121 | 19 | 105 | nt | nt | nt
COc1ccccc1NC(=O)c1ccc(NS(=O)(=O)c2cccc3cccnc23)cc1 | 2 | 102 | -4 | 96 | nt | nt | nt
